# In the supplement of paper PMC10646978:
# ± gives the standard deviation.
# Tests used:
# Settings in all cases: modulator concentration 10 µM
# [1] = system: RAW-Dual (murine macrophage reporter line); assay: NF-kB reporter (SEAP) activity fold change vs agonist alone; higher = enhanced NF-kB activity
# Summary of the method: (§1)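 Compound reached 10 μM final in each well by pin transfer, onto RAW-Dual murine macrophage reporter cells seeded at 50 000 per well in 384-well plates. After 1 hour at 37 °C, the cells were stimulated overnight with a PRR agonist. SEAP in the supernatant was read with QUANTI-Blue at 620 nm absorbance for NF-κB, and Lucia luciferase was read with QUANTI-Luc luminescence for IRF. Each signal was turned into fold change against the mean agonist-only control on the same plate, and two replicate plates were averaged with propagated errors.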
# [2] = system: RAW-Dual (murine macrophage reporter line); assay: IRF reporter (Lucia luciferase) activity fold change vs agonist alone; higher = enhanced IRF activity
# Summary of the method: as §1
# [3] = system: RAW-Dual (murine macrophage reporter line); assay: viability score (confluency relative to resting cells, overnight) (fraction); higher = more viable, active = viable (0.7 or more)
# Summary of the method: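 Overnight exposure to 10 μM final compound was carried out on RAW-Dual macrophages in 384-well plates. IncuCyte software generated two confluency masks over all wells imaged with IncuCyte. The viability score gives confluency in relation to resting cells. A compound met the cutoff if each mask exceeded 70% of resting cells.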
# [4] = agonist: CpG ODN 1826 0.5 ug/mL
SMILES,"NF-kB reporter [1, 4]",NF-kB reporter ([1]; agonist: LPS 0.1 ug/mL),NF-kB reporter ([1]; agonist: MPLA […]),IRF reporter ([2]; agonist: 3'3'-cGAMP 10 ug/mL),IRF reporter ([2]; agonist: LPS 0.1 ug/mL),IRF reporter ([2]; agonist: MPLA […]),viability score [3]
COc1ccc(C=NNC(=O)C2COc3cc4ccccc4cc3O2)c(O)c1 (stereo unspecified),0.993 ± 0.094,0.966 ± 0.054,0.98 ± 0.079,0.956 ± 0.031,1.31 ± 0.18,1.1 ± 0.15,1.01 (active)
CCN(CC)c1ccc(C=NNC(=O)c2ccncc2)c(O)c1,2.56 ± 0.2,1.66 ± 0.13,5.41 ± 0.24,0.888 ± 0.12,1.29 ± 0.084,1.35 ± 0.14,0.695 (inactive)
O=C(CN(CCc1ccccc1)S(=O)(=O)c1ccc(Cl)cc1)NCc1ccccn1,0.824 ± 0.065,0.95 ± 0.049,0.987 ± 0.092,0.741 ± 0.035,1.45 ± 0.084,1.49 ± 0.16,1.02 (active)
O=C(NCc1cccc(Oc2ccccn2)c1)C1c2ccccc2Oc2ccccc21,0.52 ± 0.041,1.12 ± 0.088,0.883 ± 0.039,0.801 ± 0.077,1.01 ± 0.12,1.11 ± 0.27,0.992 (active)
CN(C)c1cncc(OC2CCN(S(C)(=O)=O)C2)n1 (stereo unspecified),1.02 ± 0.12,1.12 ± 0.1,0.911 ± 0.04,0.836 ± 0.045,0.951 ± 0.064,0.923 ± 0.07,1.01 (active)
O=C(NN=Cc1c(O)ccc2ccccc12)c1ccccc1I,1.54 ± 0.47,1.11 ± 0.096,1.02 ± 0.099,0.847 ± 0.043,1.47 ± 0.15,1.55 ± 0.17,1 (active)
CC12CC3CC(C)(C1)CC(N)(C3)C2 [Prestw-978],0.916 ± 0.073,0.95 ± 0.092,0.996 ± 0.095,1.26 ± 0.045,0.925 ± 0.078,0.844 ± 0.17,0.979 (active)
COc1ccc(-c2csc(NC(=O)CCc3ccccc3)c2C(=O)O)cc1,0.697 ± 0.1,0.809 ± 0.072,1.04 ± 0.15,0.957 ± 0.046,1.51 ± 0.12,1.63 ± 0.14,1.02 (active)
COC(=O)CNC(c1ccccc1)c1cc(Br)ccc1NC(=O)c1ccccc1Cl (stereo unspecified),0.675 ± 0.059,1.08 ± 0.092,0.963 ± 0.091,1 ± 0.037,1.78 ± 0.17,1.59 ± 0.16,1.01 (active)
O=c1cc(-c2ccccc2)oc2cc(O)c(O)c(O)c12,1.51 ± 0.5,1.09 ± 0.075,1.2 ± 0.15,0.649 ± 0.034,1 ± 0.15,0.967 ± 0.12,0.992 (active)
Cc1nc2sccn2c(=O)c1CCN1CCC(=C(c2ccc(F)cc2)c2ccc(F)cc2)CC1,0.91 ± 0.1,1 ± 0.061,0.901 ± 0.053,0.92 ± 0.056,1.12 ± 0.18,1.01 ± 0.15,1 (active)
CN(C)CCOC(=O)COc1ccc(Cl)cc1.Cl,1.11 ± 0.084,1.09 ± 0.088,1.01 ± 0.038,0.882 ± 0.076,0.963 ± 0.043,0.964 ± 0.08,0.999 (active)
Brc1ccc2ncnc(Nc3ccccc3)c2c1,1.03 ± 0.12,1.25 ± 0.097,1.04 ± 0.029,0.357 ± 0.021,0.629 ± 0.039,0.731 ± 0.08,1 (active)
